Test results: PubChem BioAssay (Tox21)
Results filed as inconclusive are left out. The source made the active and inactive calls. Calls come from the whole dose curve; as a rule, active = well fitted curve in the direction sought with a large enough effect in the repeat runs; inconclusive = weak or mixed curves; inactive = no such curve, though single readings can be large; an effect the other way counts as inactive or inconclusive.

Columns and labels:
[1] = A CellTox Green Cytotoxicity Assay to monitor cytotoxicity in HEK293 cells - 40 hour (AID 1224871); note: nearly all actives have a fitted effect of over 45% in size
Procedure, shortened: (§1)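 Fluorescence from a DNA-binding dye excluded by viable cells was measured repeatedly in the same HEK293 wells (600 cells/well) during continuous compound exposure at 37 C. Each assay gives one read point: 0, 8, 16, 24, 32 or 40 h.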

[2] = qHTS RealTime-Glo MT Cell Viability Assay in HEK293 cells - 16 hour (AID 1224872); note: top concentration of the series differs between compounds; nearly all actives have a fitted effect of over 50% in size
Procedure, shortened: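 Viability tracked continuously by luminescence as live cells reduce a prosubstrate for NanoLuc; HEK293 cells preincubated 5 h, compound-treated at 37 C, and read at 0, 8, 16, 24, 32 and 40 h.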

[3] = qHTS RealTime-Glo MT Cell Viability Assay in HepG2 cells - 8 hour (AID 1224873); note: nearly all actives have a fitted effect of over 55% in size
Procedure, shortened: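 HepG2 cells (600/well) mixed with RealTime-Glo MT reagent, settled 5 h at 37 C/5% CO2 before compound addition. Nonlytic NanoLuc luminescence from viable-cell prosubstrate reduction read repeatedly during 40 h treatment at 37 C.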

[4] = qHTS RealTime-Glo MT Cell Viability Assay in HEK293 cells - 40 hour (AID 1224874); conditions: RealTime-Glo luminescence; max response: active compounds read low; note: nearly all actives have a fitted effect of over 50% in size
Procedure, shortened: (§2)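 Luminescence, which tracks viable cell number through reduction of the prosubstrate to a NanoLuc substrate, was read over continuous 37 C culture. Cells (600/well) were premixed with reagent and rested 5 h before 23 nL of compound in DMSO was pinned.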

[5] = A CellTox Green Cytotoxicity Assay to monitor cytotoxicity in HEK293 cells - 24 hour (AID 1224875); note: series mostly up to about 77 µM; nearly all actives have a fitted effect of over 45% in size
Procedure, shortened: as §1

[6] = A CellTox Green Cytotoxicity Assay to monitor cytotoxicity in HepG2 cells - 16 hour (AID 1224876); note: nearly all actives have a fitted effect of over 45% in size
Procedure, shortened: (§3)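 Real-time cytotoxicity: fluorescence of a cell-impermeant cyanine dye binding DNA of dead HepG2 cells, measured repeatedly (0–40 h) during compound exposure at 37 C. Cells seeded 600/well with reagent, dosed after 5 h.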

[7] = qHTS RealTime-Glo MT Cell Viability Assay in HepG2 cells - 32 hour (AID 1224877); note: nearly all actives have a fitted effect of over 55% in size; note: potency is the fitted concentration of half-maximal effect
Procedure, shortened: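 Viability was tracked continuously by NanoLuc luminescence from prosubstrate reduced by living HepG2 cells, at successive time points over 40 h of compound exposure. Cells with reagent were preincubated 5 h at 37 °C before compound addition.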

[8] = A CellTox Green Cytotoxicity Assay to monitor cytotoxicity in HepG2 cells - 24 hour (AID 1224878); note: nearly all actives have a fitted effect of over 45% in size
Procedure, shortened: as §3

[9] = A CellTox Green Cytotoxicity Assay to monitor cytotoxicity in HepG2 cells - 40 hour (AID 1224879); note: nearly all actives have a fitted effect of over 40% in size
Procedure, shortened: as §3

[10] = qHTS RealTime-Glo MT Cell Viability Assay in HEK293 cells - 0 hour (AID 1224880)
Procedure, shortened: as §2
% is set by controls: 0 for no effect and ±100 for the full control effect.

CC(=O)C1CCCCC1=O (stereo not given)
inactive: Potency [1] | Potency [2] | outcome [3] | max response [4] 15.3% | outcome [5] | outcome [6] | Potency [7] | outcome [8] | Potency [9]

CCOc1ccccc1OCC
inactive: Potency [1] | Potency [2] | outcome [3] | max response [4] 5.1% | outcome [5] | outcome [6] | Potency [7] | outcome [8] | Potency [9]

Cc1ccc(C(=O)c2ccccc2)cc1
inactive: Potency [1] | Potency [2] | outcome [3] | max response [4] -1.28% | outcome [5] | outcome [6] | Potency [7] | outcome [8] | Potency [9] | Potency [10]

CCOC(=O)C(=O)CCCCCCl
inactive: Potency [1] | Potency [2] | outcome [3] | max response [4] 4.01% | outcome [5] | outcome [6] | Potency [7] | outcome [8] | Potency [9]

[K+]
inactive: Potency [1] | Potency [2] | outcome [3] | max response [4] 21.2% | outcome [5] | outcome [6] | outcome [8] | Potency [9]
active: Potency [7] 49 µM

C1CCC2=NCCCN2CC1
inactive: Potency [1] | Potency [2] | outcome [3] | max response [4] 20.2% | outcome [5] | outcome [6] | Potency [7] | outcome [8] | Potency [9]

CC(C)C1CCC(O)CC1 (stereo not given)
inactive: Potency [1] | Potency [2] | outcome [3] | max response [4] 7.59% | outcome [5] | outcome [6] | Potency [7] | outcome [8] | Potency [9]

C=COC(=O)C(C)(CC)CCC(C)C (stereo not given)
inactive: Potency [1] | Potency [2] | outcome [3] | max response [4] 0.193% | outcome [5] | outcome [6] | Potency [7] | outcome [8] | Potency [9]

COc1cc(-c2ccc(=O)[nH]n2)ccc1OC(F)F
inactive: Potency [1] | Potency [2] | outcome [3] | max response [4] -5.19% | outcome [5] | outcome [6] | Potency [7] | outcome [8] | Potency [9]

CCCCCCCCCCCCSC
inactive: Potency [1] | Potency [2] | outcome [3] | max response [4] 0.729% | outcome [5] | outcome [6] | Potency [7] | outcome [8]

CCCCCC(C)N (stereo not given)
inactive: Potency [1] | Potency [2] | outcome [3] | max response [4] 1.04% | outcome [5] | outcome [6] | Potency [7] | outcome [8]

CC(C)(C)C(=O)Oc1ccc(S(=O)(=O)Nc2ccccc2C(=O)NCC(=O)O)cc1
inactive: Potency [1] | Potency [2] | outcome [3] | max response [4] 7.92% | outcome [5] | outcome [6] | Potency [7] | outcome [8] | Potency [9]

COc1ccc2cc1Oc1cc3c(cc1OC)CC[N+](C)(C)[C@H]3Cc1ccc(cc1)Oc1c(OC)c(OC)cc3c1[C@@H](C2)[N+](C)(C)CC3
active: Potency [7] 21.3 µM
inactive: Potency [1] | Potency [2] | outcome [3] | max response [4] -3.12% | outcome [5] | outcome [6] | outcome [8] | Potency [9]

CCCCCCCCCCOc1cc2c(=O)c(C(=O)OCC)c[nH]c2cc1OCC
inactive: cytotoxicity increase [1] 0.78% [at 6.97 µM] | activity change, negative = cytotoxicity [2] -0.329% [at 6.97 µM] | viability change, negative = cytotoxic [3] 8.14% [at 6.97 µM] | max response [4] 4.14% | activity change [5] 2.15% [at 6.97 µM] | cytotoxicity increase [6] 1.94% [at 6.97 µM] | activity change, negative = cytotoxic [7] 0.806% [at 6.97 µM] | cytotoxicity [8] 2.18% [at 6.97 µM] | cytotoxicity increase [9] -5.64% [at 6.97 µM] | activity change, negative = cytotoxicity [10] -0.96% [at 6.97 µM]

CC(CC=O)CC(C)(C)C (stereo not given)
inactive: Potency [1] | Potency [2] | outcome [3] | max response [4] -0.119% | outcome [5] | outcome [6] | Potency [7] | outcome [8]

CC(C)(N)C#N
inactive: Potency [1] | Potency [2] | outcome [3] | max response [4] -0.492% | outcome [5] | outcome [6] | Potency [7] | outcome [8] | Potency [9] | Potency [10]

C[N+](C)(CCOc1ccccc1)Cc1cccs1
inactive: Potency [1] | Potency [2] | outcome [3] | max response [4] 6.59% | outcome [5]

CC1=NN(c2cccc(S(=O)(=O)O)c2)C(=O)C1
inactive: Potency [1] | Potency [2] | outcome [3] | max response [4] 2.46% | outcome [5] | outcome [6] | Potency [7] | outcome [8] | Potency [9]

CCCO[Si](OCCC)(OCCC)OCCC
inactive: Potency [1] | Potency [2] | outcome [3] | max response [4] 2.55% | outcome [5] | outcome [6] | Potency [7] | outcome [8] | Potency [9] | Potency [10]

[Ca+2]
inactive: Potency [1] | Potency [2] | outcome [3] | max response [4] 5.91% | outcome [5] | outcome [6] | Potency [7] | outcome [8] | Potency [9] | Potency [10]

CN(C)CCN(C)CCN(C)C
inactive: Potency [1] | Potency [2] | outcome [3] | max response [4] 4.88% | outcome [5] | outcome [6] | Potency [7] | outcome [8] | Potency [9] | Potency [10]

O=CN(CCO)CCO
inactive: Potency [1] | Potency [2] | outcome [3] | max response [4] -0.597% | outcome [5] | outcome [6] | Potency [7] | outcome [8]

CCC(C(=O)NC(=O)NC(C)=O)c1ccccc1 (stereo not given)
inactive: Potency [1] | Potency [2] | outcome [3] | max response [4] -7.54% | outcome [5] | outcome [6] | Potency [7] | outcome [8] | Potency [9]
